{"source": "PubChem BioAssay AID1851", "about": "(National Center for Advancing Translational Sciences (NCATS), 2009)", "note": "Out of some 16,000 compounds screened, about 5,800 (36%) were called active. Inconclusive results (about 23%) are left out. The call rests on the fitted dose curve; in most records, active means well fitted curve in the direction sought with a large enough effect; inconclusive means small, poorly fitted or top-dose-only effect, or effect the other way; inactive means no such curve, though single readings can be large or run the other way. Some of the results follow. On the % scale 0 is the no-effect control and ±100 the full control effect."}
{"molecular_target": "Cytochrome P450 2C19 (Homo sapiens) (UniProt P33261)", "sequence (P33261 whole entry, looked up)": "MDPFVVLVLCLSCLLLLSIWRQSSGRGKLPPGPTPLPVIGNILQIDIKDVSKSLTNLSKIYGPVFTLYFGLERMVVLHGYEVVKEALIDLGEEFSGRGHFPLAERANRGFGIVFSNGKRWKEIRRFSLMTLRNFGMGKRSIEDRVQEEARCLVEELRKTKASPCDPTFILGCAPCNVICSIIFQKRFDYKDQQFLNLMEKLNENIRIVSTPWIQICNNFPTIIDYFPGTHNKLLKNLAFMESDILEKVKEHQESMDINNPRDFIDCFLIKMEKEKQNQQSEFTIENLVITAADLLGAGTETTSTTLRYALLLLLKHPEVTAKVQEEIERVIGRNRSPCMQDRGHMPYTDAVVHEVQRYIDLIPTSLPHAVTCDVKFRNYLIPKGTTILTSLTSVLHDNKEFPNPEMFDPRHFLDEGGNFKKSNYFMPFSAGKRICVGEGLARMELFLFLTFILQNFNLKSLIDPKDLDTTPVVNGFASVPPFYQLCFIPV", "experiment": "Cytochrome panel assay with activity outcomes", "settings": "recombinant CYP, pro-luciferin dealkylation, luminescence, p450-cyp2c19; series mostly up to 57.1 µM; activity, negative = inhibition: at the top concentration", "method": "The P450 gene superfamily is involved in the metabolism and clearance of xenobiotics. This assay used various human CYP P450 isozymes to measure the dealkylation of various pro-luciferin substrates to luciferin. The luciferin is then measured by luminescence after the addition of a luciferase detection reagent. Pro-luciferin substrate concentration in the assay was equal to its KM for its CYP P450 isozyme. Inhibitors and some substrates limit the production of luciferin, and decrease measured luminescence.\nNCGC Assay Protocol Summary:\n1, Reagent, 2 uL, Isozyme and Pro-Luciferin\n2, Library compounds, 23 nl, 40 uM to 0.24 nM dilution series\n3, Controls, 23 nl, Isozyme specific inhibitor\n4, Reagent, 2 uL, NADPH regeneration solution\n5, Incubation time, 60 min, Isozyme specific temperature\n6, Reagent, 4ul, Detection reagent\n7, Incubation time, 20 min, Isozyme specific temperature\n8, Detection, 1 sec, ViewLux luminescent read\nThe luciferase-based P450-GloTM Screening Systems were obtained from Promega (Madison, WI) for CYP 1A2 (V9770), CYP 2C9 (V9790), CYP2 C19 (V9880), CYP 2D6 (V9890), and CYP 3A4 Luciferin-PPXE (V9910) and were adapted for 1,536-well microplates and an automated protocol. The control compounds furafylline for 1A2 (F124), sulfaphenazole for CYP 2C9 (S0758), ketoconazole for CYP 2C19 (K1003), quinidine for 2D6 (Q3625), and ketoconazole for 3A4 (K1003) were purchased from Sigma Aldrich (St. Louis, MO). Recombinant P450 enzymes were obtained from baculovirus constructs expressed in insect cells (BD/Gentest).\nMedium-binding white solid Kalypsys plates used. Mixtures kept on ice. 1A2: 10 nM 1A2, 100 uM Luc-ME, 100 mM KPO4; 2C9: 10 nM 2C9, 100 uM Luc-H, 25 mM KPO4; 2C19: 5 nM 2C19, 10 uM Luc-H EGE, 50 mM KPO4; 2D6: 5 nM 2D6, 30 uM Luc-ME EGE, 100 mM KPO4; 3A4: 10 nM, 25 uM Luc-PPXE. All amounts are reflected in their final concentration, working concentration is 2x.\nNADPH regeneration solution: 1.3 mM NADP+, 3.3 mM glucose-6-phosphate, 3.3 mM MgCl2, 0.4 U/mL glucose-6-phosphate dehydrogenase for all isozymes, 200 mM KPO4 for 3A4. Mixture prepared at RT but kept on ice during automated run.\nRT incubation in auxilliary plate hotel for 1A2, 2D6, and 3A4; 37C for 2C9 and 2C19.\nKeywords: P450, CYP1A2, CYP2C19, CYP2C9, CYP2D6, CYP3A4, Luciferase, MLSMR, MLSCN, NIH Roadmap, qHTS, NCGC"}
{"compound": "COCCCn1c(N)c(C(=O)Nc2sc3c(c2C(=O)OC)CCCC3)c2nc3ccccc3nc21", "AC50": "3550 nM (active)"}
{"compound": "CC(=O)N[C@@H]1CCSC1=O", "activity, negative = inhibition": "14.5% [at 25.6 µM] (inactive)"}
{"compound": "Nc1nc(N)c2nc(CNc3ccc(C(=O)N[C@H](CCC(=O)O)C(=O)O)cc3)cnc2n1", "activity, negative = inhibition": "2.1% (inactive)"}
{"compound": "C(=NC12CN3CN(CN(C3)C1)C2)c1cccs1", "activity, negative = inhibition": "-36.5% (inactive)"}
{"compound": "NS(=O)(=O)C[C-]1C=C[CH]([Sb-]([Cl])([Cl])([Cl])([Cl])[Cl])C=C1.c1ccncc1", "note": "(stereo unspecified)", "activity, negative = inhibition": "12.8% [at 11.4 µM] (inactive)"}
{"compound": "O=[As](O)(O)c1ccc(NCc2ccccc2)cc1", "activity, negative = inhibition": "1.27% [at 11.4 µM] (inactive)"}
{"compound": "O=[N+]([O-])c1cc(O)c(O)c([N+](=O)[O-])c1", "activity, negative = inhibition": "-35.3% (inactive)"}
{"compound": "COc1ccc2[nH]cc(C3=CCNCC3)c2c1", "activity, negative = inhibition": "-31.5% (inactive)"}
{"compound": "C[N+]1(C)CCN(c2ccccc2)CC1", "activity, negative = inhibition": "32% (inactive)"}
{"compound": "CC(=O)OC1=CC2=CC[C@H]3[C@H]4CCC(=O)[C@@]4(C)CC(=O)[C@]3(S)[C@]2(C)CC1", "activity, negative = inhibition": "-14.8% [at 11.4 µM] (inactive)"}
{"compound": "C[C@]12CC[C@H]3c4ccc(O)cc4CC[C@@H]3[C@H]1CC[C@@H]2OP(=O)(O)O", "activity, negative = inhibition": "34.7% [at 11.4 µM] (inactive)"}
{"compound": "CN(N=O)C(=O)N[C@H]1C(O)OC(CO)[C@@H](O)[C@H]1O", "note": "(stereo partly specified)", "AC50": "7940 nM (active)"}
{"compound": "NS(=O)(=O)c1cc([C@@]2(O)NC(=O)c3ccccc32)ccc1Cl", "activity, negative = inhibition": "1.58% [at 25.6 µM] (inactive)"}
{"compound": "Nc1nc2ccc(Cl)cc2c2nc(-c3ccco3)nn12", "activity, negative = inhibition": "-17.9% (inactive)"}
{"compound": "Nc1nnnn1CCO", "activity, negative = inhibition": "28.1% [at 11.4 µM] (inactive)"}
{"compound": "C[C@]12CC[C@@H]3[C@H](CCC4=CC(=O)CC[C@]43C)[C@]1(O)CC[C@@]2(O)C(=O)CO", "activity, negative = inhibition": "24.8% [at 11.4 µM] (inactive)"}
{"compound": "C[C@@H](C(=O)OC1C[C@H]2CC[C@@H](C1)N2C)c1ccc(Br)cc1", "note": "(stereo partly specified)", "activity, negative = inhibition": "-8.86% (inactive)"}
{"compound": "C[As+](C)(c1ccc(Br)c([N+](=O)[O-])c1)c1ccc(Br)c([N+](=O)[O-])c1.O=[N+]([O-])O", "activity, negative = inhibition": "27.9% [at 11.4 µM] (inactive)"}
{"compound": "COc1cc(CN2CCN(C(=O)COc3ccccc3)CC2)cc(OC)c1OC", "activity, negative = inhibition": "-23.4% (inactive)"}
{"compound": "c1csc(CN2CCCC3(CCNCC3)C2)n1", "activity, negative = inhibition": "-39.6% (inactive)"}
{"compound": "CCCN1CCO[C@@H]2c3cc(O)ccc3OC[C@@H]21", "AC50": "10000 nM (active)"}
{"compound": "CN1[C@@H]2CC[C@H]1CC(OC(=O)c1cc(Cl)cc(Cl)c1)C2", "note": "(stereo partly specified)", "activity, negative = inhibition": "-36.3% (inactive)"}
{"compound": "C(#CCN1CCCC1)CN1CCCC1", "activity, negative = inhibition": "-1.49% [at 25.6 µM] (inactive)"}
{"compound": "CC1CN=C(Nc2cccc3ccccc23)S1", "note": "(stereo unspecified)", "AC50": "3980 nM (active)"}
{"compound": "NC[C@@H](O)CSP(=O)(O)O", "activity, negative = inhibition": "8.63% [at 11.4 µM] (inactive)"}
{"compound": "O=C(Oc1ccccc1)N1CCC2(CCCN(Cc3nccs3)C2)CC1", "activity, negative = inhibition": "22.6% (inactive)"}
{"compound": "CCCN1CCO[C@@H]2c3cc(O)ccc3OC[C@H]21", "activity, negative = inhibition": "-29.4% (inactive)"}
{"compound": "O=P(Nc1ccccc1)(Nc1ccccc1)Oc1cccc(Cl)c1", "AC50": "5010 nM (active)"}
{"compound": "CN[C@H](Cc1ccccc1)c1cccc(OC)c1O", "AC50": "2000 nM (active)"}
{"compound": "c1ccc2c(c1)-c1ccccc1C2N1CC2CCC(CC2)C1", "activity, negative = inhibition": "-44.5% [at 11.4 µM] (inactive)"}
{"compound": "C[C@]12CC[C@H]3c4ccc(O)cc4CC[C@@H]3[C@H]1CC[C@@H]2OC(=O)CCc1ccccc1", "activity, negative = inhibition": "-66% [at 11.4 µM] (inactive)"}
{"compound": "CN1C(=O)C(=Cc2ccccc2Oc2ccc(Cl)c(F)c2)C(=O)N(C)C1=O", "AC50": "3550 nM (active)"}
{"compound": "CN1C(=O)C(=Cc2ccc(N3CCCCCC3)o2)C(=O)N(C)C1=S", "AC50": "2240 nM (active)"}
{"compound": "CC(C)NC(=O)N1CCCC2(CCN(C(=O)Oc3ccccc3)CC2)C1", "activity, negative = inhibition": "-29% (inactive)"}
{"compound": "O=[N+]([O-])c1ccc(S(=O)(=O)Cc2ccccc2)c([N+](=O)[O-])c1", "AC50": "2000 nM (active)"}
{"compound": "CCc1cc2c(nc1CC)CCN(CC/C(C)=N/OC)C2", "activity, negative = inhibition": "6.29% [at 11.4 µM] (inactive)"}
{"compound": "CN1C[C@H](C(=O)N[C@@]2(C)O[C@@]3(O)[C@H]4CCCN4C(=O)[C@@H](Cc4ccccc4)N3C2=O)C=C2c3cccc4[nH]cc(c34)C[C@@H]21", "activity, negative = inhibition": "13.1% [at 11.4 µM] (inactive)"}
{"compound": "C[C@@H]1CC[C@@H]2N(C1)C[C@H]1[C@@](O)([C@H](O)C[C@]3(O)[C@H]4CC[C@H]5[C@]6(O)O[C@]4(C[C@]13O)[C@@]5(C)CC[C@@H]6O)[C@@]2(C)O", "activity, negative = inhibition": "1.59% [at 11.4 µM] (inactive)"}
{"compound": "O=c1cc(-c2ccc(O)cc2)oc2cc(O)cc(O)c12", "activity, negative = inhibition": "-28.2% (inactive)"}
{"compound": "O=c1c2ccccc2c2ccccc2c(=O)n1-c1cc2c3ccccc3ccc2c2ccccc12", "AC50": "158 nM (active)"}
{"compound": "N[C@@H](Cn1ccc(=O)n(Cc2ccc(C(=O)O)cc2)c1=O)C(=O)O", "activity, negative = inhibition": "-42.7% (inactive)"}
{"compound": "O=C(O)CNC(=O)[C@@H](CS)Cc1ccccc1", "activity, negative = inhibition": "-6.8% (inactive)"}
{"compound": "Clc1cc(I)cc(Cl)c1NC1=NCCN1", "activity, negative = inhibition": "-0.585% (inactive)"}
{"compound": "O=C1NCN(c2ccccc2)C12CCN(CCCOc1ccc(F)cc1)CC2", "activity, negative = inhibition": "-16.6% (inactive)"}
{"compound": "CCN1C[C@]2(COC(=O)c3ccccc3N3C(=O)C[C@H](C)C3=O)CC[C@H](OC)[C@@]34[C@@H]5C[C@H]6[C@H](OC)[C@H]5[C@](O)(C[C@@H]6OC)[C@@](O)([C@@H](OC)[C@@H]23)[C@@H]14", "activity, negative = inhibition": "3.08% (inactive)"}
{"compound": "CN(C)CCCNc1c2c(nc3ccc(Cl)cc13)CCCC2", "activity, negative = inhibition": "23.5% [at 11.4 µM] (inactive)"}
